Reference: ChEMBL document CHEMBL3988442, “University of Dundee, Small-Polar-MMV Screening Library” (2021)
Where “and” joins values, the source holds several entries; their conditions need not be identical. Identical values can stand only once. About 290 (0.85%) of roughly 34,000 compounds showed an effect of 50% or more. Many of the other results were omitted from the sample, so strong results are more common in it than they were.

Tested on: Plasmodium falciparum
Experiment: Plasmodium falciparum sporozoite viability assay
Assay type: functional, organism-based
Set-up: scale not given: in the data most compounds retested in dose-response had high values

| SMILES | Percent Effect | Percent Effect (10 mM as filed; unlikely as a test dose) |
| --- | --- | --- |
| Cc1cc(C)n(CC2CCCN2CC(=O)NC2CCOCC2)n1 (stereo not given) | -10.14% |  |
| COc1ccc(CN(Cc2ccccn2)Cc2cncn2C)cc1.O=C(O)CC(O)(CC(=O)O)C(=O)O | 3.185% |  |
| CN(Cc1noc(C2CC2)n1)C1CCN(Cc2ccccc2C#N)C1 (stereo not given) | 5.942% |  |
| CC(Cn1cccn1)NC(=O)NCCc1cccnc1 (stereo not given) | 12% |  |
| c1cnc(-c2nc(CN3CCCN(Cc4cccs4)CC3)cs2)nc1 |  | -6.924% and 13.02% and 13.14% |
| O=C(C1CCOC1)N1C[C@H]2CN(Cc3cccc(F)c3)C(=O)[C@H]2C1 (stereo not given in full) | 12.32% |  |
| Cc1cc(N2CCC(c3n[nH]c4nccnc34)CC2)ncn1 | 7.584% |  |
| COc1ccc(CN2Cc3[nH]nc(C(=O)N(C)C)c3C2)cc1 | 11.47% |  |
| CN(C)c1ccc(NC(=O)N2CCCCCC2c2ccncc2)cn1 (stereo not given) |  | -8.99% and -20.34% and -20.82% |
| Cc1cnccc1-n1nc(C(C)C)nc1CCN(C)S(C)(=O)=O |  | -20.65% and -22.07% |
| CC(C)N(C)S(=O)(=O)c1ccc2c(c1)CCN(C(=O)c1cnccn1)C2 | -1.97% |  |
| O=C(CC1CC1)N1CCCn2nnc(CNc3ncccn3)c2C1 | 2.773% |  |
| COc1ccc(S(=O)(=O)N2CCN(C)c3ncccc3C2)cc1.O=C(O)C(F)(F)F | 6.245% |  |
| CCOC[C@@H]1CC[C@H]2[C@H](CCN2C(=O)c2cnccn2)O1 | -3.07% |  |
| O=C(O)[C@@H]1CN(C(=O)CC2CCCC2)C[C@H]1c1ccc(F)cc1 | 4.737% |  |
| CC(=O)NC1CCCN(C(=O)Nc2nnc(C(C)C)s2)C1 (stereo not given) |  | 68.35% and 80.73% |
| O=C(Nc1cc(C2CCOCC2)[nH]n1)c1cc[nH]n1 | -6.094% |  |
| Cc1cc(C2CCN(C(=O)c3cnn(C)c3)CC2)ccn1 | 2.879% |  |
| Cc1cc(C(=O)N2CC[C@H]3C[C@H](c4ccncn4)O[C@@H]3C2)c(C)[nH]1 | -3.163% |  |
| CN1CCN(c2ccc(NS(=O)(=O)c3ccc(Br)s3)cc2C(=O)O)CC1 | 4.745% |  |
| Cn1cnc2c1CCN(Cc1csc(-c3ccccc3F)n1)C2 |  | 76.94% and 88.44% and 75.64% |
| COc1cccc(-c2cc(C3CCCNC3)ccn2)c1 (stereo not given) | 10.99% |  |
| O=C1NCC2=C1C(c1ccc(O)cc1)Nc1ccccc1N2 (stereo not given) | -23.23% |  |
| Cc1[nH]/c(=N\C(=O)c2csc(NCC(C)C)n2)sc1C |  | 72.35% and 45.27% and 35.24% |

| SMILES | Percent Effect | Percent Effect (10 mM as filed; unlikely as a test dose) |
| --- | --- | --- |
| Cc1n[nH]c(C)c1CC(=O)NCc1ccccc1Cl | -5.904% |  |
| CSc1cc2c(cc1NC(=O)NCCn1ccnc1)OCCO2 |  | 101.5% and 100.4% and 104.7% |
| Cc1cc2nc(SCC(=O)N3CCCCC3)n(C)c(=O)c2[nH]1 | 16.8% |  |
| Cc1noc(C)c1CC(=O)N1CCCC(n2ccnc2C)C1 (stereo not given) | -6.625% |  |
| CCc1ncnc2c1CCN(S(=O)(=O)c1ccccc1)CC2 | 11.48% |  |
| O=C(c1ccc(OCC2CC2)nc1)N1CCCC(n2cccn2)C1 (stereo not given) | -19.18% |  |
| Cc1cccc(C(=O)Nc2ccc(OC3CCN(C)CC3)cc2)c1 |  | 84.14% and 90.45% and 76.34% |
| NC(=O)C1CCN(c2ccc3cc(Br)ccc3n2)C1 (stereo not given) |  | -42.56% and -39.12% |
| CC(=O)N(Cc1ncc(C)o1)C1CCN(Cc2csc(C)n2)C1 (stereo not given) | 8.537% |  |
| Cc1cccc2sc(NC(=O)CN3CCCC4(CC3)CNC(=O)O4)nc12 (stereo not given) |  | 74.6% and 74.31% |
| Cc1csc2c(N3CCC(NCCCC4CCOC4)CC3)ncnc12 (stereo not given) | 2.368% |  |
| O=C(Nc1ccccc1)N1CCc2nc(C(=O)N3CCCC3)sc2CC1 |  | 42.14% and 56.3% and 42.63% |
| Cc1nc(-c2nc(C(=O)N(C)C)c3ccccn23)cn1C(C)C |  | 38.79% and 23.46% and 42.96% |
| CN(C)CCNC(=O)c1cc(-c2cnc(N(C)C)nc2)cn1CC1CC1 | 2.417% |  |
| CNc1cc(C)nc(N2C[C@@H](C(=O)O)[C@H](C3CC3)C2)n1 |  | 73.63% and 80.29% and 69.7% |
| Cc1cc(C)n(C2CN(CC(=O)N(C)Cc3ccc(C)o3)C2)n1 | -8.906% |  |
| COc1ccc(CN2CCO[C@H]3CN(C(=O)C4CC4)CC[C@H]3C2=O)cc1 | -7.815% |  |
| Cn1cc(CCNC(=O)CCc2ccc3c(c2)OCO3)cn1 | 0.08354% |  |
| O=C(NC1CCCC1)C1Cc2nc(-c3ccsc3)sc2N1CC1CC1 (stereo not given) |  | 9.544% and 5.829% and 5.902% |
| O=C(O)CCCNC(=O)N1CCc2c([nH]c3ccc(Cl)cc23)C1 |  | 31.15% and 28.91% |
| CCCOc1cccc(OCc2ccon2)c1 | -14.79% |  |
| CC(=O)N1CCC(c2cc(C(F)(F)F)nc3nccn23)CC1 | 1.841% |  |
| Cn1cc(CN2CCC3(CC2)CC(Nc2nccs2)CO3)cn1.O=C(O)C(F)(F)F (stereo not given) | 18.81% |  |
| CC(C)C(=O)N1CCN(Cc2csc(-c3ncccn3)n2)CC1 |  | 77.28% and 53.85% and 54.68% |

| SMILES | Percent Effect | Percent Effect (10 mM as filed; unlikely as a test dose) |
| --- | --- | --- |
| Cn1cc(C(=O)N2CCN(Cc3ccccn3)CC2)ccc1=O | -3.259% |  |
| COc1cccc(OCC2CCCN(C(=O)c3cnc(C)nc3O)C2)c1 (stereo not given) | -6.706% |  |
| O=C(c1cn(-c2cccc(Cl)c2F)nn1)N1CCCSCC1 |  | -42.82% and -45.17% |
| Nc1nc2c(c3c1C(=O)NC3=O)CCC2 |  | 75.96% and 84.59% |
| Cc1ccc(Sc2ccc(N3CCC(C(=O)O)CC3)nn2)cc1 |  | 64.84% and 62.96% |
| O=C(Cn1cnc2cc3c(cc21)OCCCO3)NC1CCCC1 |  | 34.04% and 26.95% and 25.51% |
| CN(C)S(=O)(=O)NCC1CCN(Cc2ccccc2F)CC1 |  | -11.15% and -13.88% |
| Cc1cc(C(=O)N[C@@H]2CCC[C@@H](N3CCOCC3)[C@@H]2O)no1 | 7.233% |  |
| CCn1cnnc1CNC(=O)N1CCC(CN2CCCCCC2)CC1 | 4.778% |  |
| CC(C(=O)Nc1ccnn1C(C)C)N1CCN(Cc2ccccc2)CC1 (stereo not given) | -6.509% |  |
| CS(=O)(=O)NCc1cn2c(n1)CN(C(=O)c1ccc[nH]1)CC2 | -21.11% |  |
| O=C1COc2cc(OC[C@@H]3CCCN4CCCC[C@H]34)ccc21 | -3.094% |  |
| Cc1ncncc1-c1ccnc(NC(C)C)n1 | -0.5927% |  |
| COc1c(CNC(c2ccccc2)c2nccn2C)c(C)nn1C (stereo not given) | 11.35% |  |
| Cn1ccnc1CN1CCN(CC(=O)NCc2cccs2)CC1 | 11.24% |  |
| Cc1cnn(CCNCc2nnc(C3CC3)o2)c1 | 9.956% |  |
| CC(C)(C)n1ncc2c1CCCC2NCc1cccc2c1OCO2 (stereo not given) |  | 74.58% and 37.95% and 70.91% |
| COc1cccc(-n2nnc(C(=O)N3CCN(C(C)=O)CC3)c2C)c1 | 6.024% |  |
| c1ccc(Cc2noc(CN3CCc4c(ncn4C4CC4)C3)n2)cc1 |  | -14.98% and -2.391% and 8.348% |
| CN1CCN(Cc2ccc(-c3ccc(-c4ccn[nH]4)cc3)nc2)CC1 |  | 56.12% and 32.6% |
| COc1ccc(COCC(=O)N2CCN(CC(C)(C)O)CC2)cc1 |  | 7.514% and -16.19% and -8.725% |
| O=S(=O)(c1ccccc1)N1CC[C@]2(C[C@@H](OCC3CC3)CO2)C1 | -7.967% |  |
| COc1cccc(OCC2CCCN(C3CCN(C(C)=O)CC3)C2)c1 (stereo not given) |  | -11.14% and -12.8% and -12.12% |
| Cc1cc(CN2CCN(C(=O)c3sccc3C3CC3)CC2)no1 | 1.531% |  |

| SMILES | Percent Effect | Percent Effect (10 mM as filed; unlikely as a test dose) |
| --- | --- | --- |
| O=C1[C@H]2CN(C(=O)[C@H]3CCCO3)C[C@H]2CN1CC1CC1 | 2.539% |  |
| CC(=O)NC1CCCN(C(=O)CNc2cc(Cl)cc(Cl)c2)C1 (stereo not given) | -3.441% |  |
| COc1cccc(-c2noc(C3CCN(CC4CCCCC4)C3)n2)c1.Cl (stereo not given) |  | -10.94% and -15.38% and -3.133% |
| Cc1cn2c(n1)CCC(NC(=O)c1[nH]ncc1Br)C2 (stereo not given) | -6.244% |  |
| Fc1cccc(-c2nc(CN3CCCC3Cn3cccn3)co2)c1 (stereo not given) | 3.787% |  |
| Cc1cc(C(=O)N2CCc3nnc(N)cc3C2)c(C)n1-c1cccnc1 |  | -13.69% and -18.44% and -9.069% |
| c1ccc(Cc2nc(C3CC3)nn2-c2ccc3c(c2)OCCO3)nc1 |  | 32.69% and 40.6% |
| Cc1cc(C)nc(Nc2nccnc2C2CCCN(CCO)C2)n1 (stereo not given) | -0.8244% |  |
| CC(C)c1n[nH]c(C2CN(C(=O)c3cc(C4CC4)on3)CCO2)n1 (stereo not given) | -9.758% |  |
| Cc1cccc(NC2CCN(C(=O)Nc3ccncc3)CC2)n1 |  | -1.906% and 4.517% and 18.88% |
| CCCn1cc(NC(=O)c2ccc(S(C)(=O)=O)cc2)ccc1=O | -6.389% |  |
| c1cncc(OCc2nc(C3CC3)nn2-c2ccc3c(c2)OCCO3)c1 |  | 74.85% and 76.98% |
| Cc1nc(-c2nnc[nH]2)sc1C(=O)N1CCCC1c1ccsc1 (stereo not given) | 7.018% |  |
| CCOCc1ncn2c1CN(C(=O)Nc1ccccc1CC)CC2 | 3.671% |  |
| CC(C)Cc1nc(CO)n(-c2ccc3c(c2)OCCO3)n1 |  | 46.72% and 37.75% |
| CS(=O)(=O)CCCNC(=O)Nc1sc2ccccc2c1Cl |  | -22.09% and -10.77% and -17.84% |
| CC(C)CC(=O)N1CCC(Nc2nc(O)cc(-c3ccsc3)n2)CC1 | 14.33% |  |
| O=C(N[C@@H]1CN(Cc2ccc3cc[nH]c3c2)C[C@H]1O)c1cnccn1 | -1.172% |  |
| CCC(=O)N1CCC(c2ncc(C(=O)Nc3ccccc3)c(C)n2)C1 (stereo not given) | 8.085% |  |
| CC1CCCN(C(=O)C2CCN(c3snc4ccccc34)CC2)C1 (stereo not given) | 6.864% |  |
| CC(C)OCCCN(Cc1ccncc1)Cc1cc(F)cc(F)c1.Cl | 11.64% |  |
| COc1cccc(Nc2nc(-c3ccncc3)nc3c2CNCC3)c1.Cl | 6.202% |  |
| CC1CN(c2ccccc2Cl)C(=O)CN1C(=O)c1c[nH]c(=O)c(Cl)c1 (stereo not given) | 1.644% |  |
